Drawing on ChEMBL document CHEMBL2218924, “A broad activity screen in support of a chemogenomic map for kinase signalling research and drug discovery” (Biochem J, 2013), this text covers residual activity for 8 molecules.

SMILES strings stand for the structures.

The target in assay [1] is Serine/threonine-protein kinase PLK3 (Homo sapiens) (UniProt Q9H4B4). The note with it: at 1 µM.
Assay [2] has the same target. To be noted: at 10 µM.
The target of assay [3] is T1, cAMP-dependent protein kinase catalytic subunit PRKX (Homo sapiens) (UniProt P51817).
T1 sequence (whole entry): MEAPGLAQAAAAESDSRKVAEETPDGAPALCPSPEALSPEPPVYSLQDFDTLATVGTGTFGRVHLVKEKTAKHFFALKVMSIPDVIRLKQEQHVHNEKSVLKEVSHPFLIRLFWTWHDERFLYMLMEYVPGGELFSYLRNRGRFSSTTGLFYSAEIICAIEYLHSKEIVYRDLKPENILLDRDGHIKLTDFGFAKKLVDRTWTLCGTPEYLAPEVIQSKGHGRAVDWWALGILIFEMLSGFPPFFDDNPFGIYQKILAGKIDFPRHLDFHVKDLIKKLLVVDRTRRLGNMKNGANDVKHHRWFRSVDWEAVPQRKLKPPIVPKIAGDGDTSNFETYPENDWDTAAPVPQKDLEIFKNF
The note with it: at 1 µM.

In assay [4] the target is T1, cAMP-dependent protein kinase catalytic subunit PRKX (Homo sapiens). The note with it: at 10 µM.
In assay [5] the target is Protein-tyrosine kinase 2-beta (Homo sapiens) (UniProt Q14289). The note with it: at 1 µM.
Sequence of Protein-tyrosine kinase 2-beta (Homo sapiens) (Q14289 whole entry, looked up): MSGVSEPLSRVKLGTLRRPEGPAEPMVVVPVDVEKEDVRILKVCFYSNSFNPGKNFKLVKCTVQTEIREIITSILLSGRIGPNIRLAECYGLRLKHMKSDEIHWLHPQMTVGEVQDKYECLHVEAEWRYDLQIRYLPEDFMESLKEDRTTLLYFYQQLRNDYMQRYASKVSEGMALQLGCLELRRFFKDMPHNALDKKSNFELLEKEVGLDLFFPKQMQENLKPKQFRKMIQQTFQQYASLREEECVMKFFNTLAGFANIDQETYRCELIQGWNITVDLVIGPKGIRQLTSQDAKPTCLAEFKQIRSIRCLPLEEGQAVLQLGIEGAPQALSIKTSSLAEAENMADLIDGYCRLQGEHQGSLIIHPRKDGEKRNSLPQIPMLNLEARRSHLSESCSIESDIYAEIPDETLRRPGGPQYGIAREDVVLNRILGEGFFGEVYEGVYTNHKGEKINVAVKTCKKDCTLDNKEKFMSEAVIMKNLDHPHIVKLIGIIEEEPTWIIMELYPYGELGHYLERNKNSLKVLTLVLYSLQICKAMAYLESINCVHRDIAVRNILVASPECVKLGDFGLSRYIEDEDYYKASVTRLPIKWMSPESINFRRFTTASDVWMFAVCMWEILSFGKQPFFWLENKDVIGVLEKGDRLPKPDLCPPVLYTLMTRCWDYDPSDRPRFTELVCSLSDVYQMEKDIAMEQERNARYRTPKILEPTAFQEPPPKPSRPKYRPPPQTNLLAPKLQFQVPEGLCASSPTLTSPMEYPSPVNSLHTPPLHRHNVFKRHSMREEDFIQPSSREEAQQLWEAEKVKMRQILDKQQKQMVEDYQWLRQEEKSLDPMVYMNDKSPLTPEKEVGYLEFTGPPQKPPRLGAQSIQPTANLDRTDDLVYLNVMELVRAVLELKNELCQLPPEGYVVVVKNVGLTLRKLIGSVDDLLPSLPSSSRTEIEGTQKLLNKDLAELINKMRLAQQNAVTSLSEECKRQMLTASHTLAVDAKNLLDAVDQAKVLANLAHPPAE
In assay [6] the target is Receptor-interacting serine/threonine-protein kinase 2 (Homo sapiens) (UniProt O43353). To be noted: at 1 µM.
Sequence of Receptor-interacting serine/threonine-protein kinase 2 (Homo sapiens) (O43353 whole entry): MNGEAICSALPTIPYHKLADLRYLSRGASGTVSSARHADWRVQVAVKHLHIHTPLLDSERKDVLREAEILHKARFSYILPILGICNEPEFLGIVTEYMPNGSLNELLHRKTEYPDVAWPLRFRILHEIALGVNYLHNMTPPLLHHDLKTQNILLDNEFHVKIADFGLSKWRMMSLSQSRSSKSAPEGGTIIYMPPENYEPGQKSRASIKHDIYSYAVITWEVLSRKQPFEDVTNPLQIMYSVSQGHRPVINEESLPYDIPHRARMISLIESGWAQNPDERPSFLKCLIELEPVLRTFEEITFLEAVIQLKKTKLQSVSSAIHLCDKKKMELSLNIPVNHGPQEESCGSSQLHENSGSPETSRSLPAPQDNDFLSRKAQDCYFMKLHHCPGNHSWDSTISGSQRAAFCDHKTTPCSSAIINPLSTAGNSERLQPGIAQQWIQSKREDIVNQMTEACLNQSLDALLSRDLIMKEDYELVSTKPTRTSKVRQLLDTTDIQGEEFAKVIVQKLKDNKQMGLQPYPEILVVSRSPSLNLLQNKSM
The target is the same in assay [7]. The note with it: at 10 µM.
Assay [8] addresses Rho-associated protein kinase 1 (Homo sapiens) (UniProt Q13464). The note with it: at 1 µM.
Assay [9] shares this target. To be noted: at 10 µM.
For assay [10], the target named is Rho-associated protein kinase 2 (Homo sapiens) (UniProt O75116). To be noted: at 1 µM.
Sequence of Rho-associated protein kinase 2 (Homo sapiens) (O75116 whole entry, looked up): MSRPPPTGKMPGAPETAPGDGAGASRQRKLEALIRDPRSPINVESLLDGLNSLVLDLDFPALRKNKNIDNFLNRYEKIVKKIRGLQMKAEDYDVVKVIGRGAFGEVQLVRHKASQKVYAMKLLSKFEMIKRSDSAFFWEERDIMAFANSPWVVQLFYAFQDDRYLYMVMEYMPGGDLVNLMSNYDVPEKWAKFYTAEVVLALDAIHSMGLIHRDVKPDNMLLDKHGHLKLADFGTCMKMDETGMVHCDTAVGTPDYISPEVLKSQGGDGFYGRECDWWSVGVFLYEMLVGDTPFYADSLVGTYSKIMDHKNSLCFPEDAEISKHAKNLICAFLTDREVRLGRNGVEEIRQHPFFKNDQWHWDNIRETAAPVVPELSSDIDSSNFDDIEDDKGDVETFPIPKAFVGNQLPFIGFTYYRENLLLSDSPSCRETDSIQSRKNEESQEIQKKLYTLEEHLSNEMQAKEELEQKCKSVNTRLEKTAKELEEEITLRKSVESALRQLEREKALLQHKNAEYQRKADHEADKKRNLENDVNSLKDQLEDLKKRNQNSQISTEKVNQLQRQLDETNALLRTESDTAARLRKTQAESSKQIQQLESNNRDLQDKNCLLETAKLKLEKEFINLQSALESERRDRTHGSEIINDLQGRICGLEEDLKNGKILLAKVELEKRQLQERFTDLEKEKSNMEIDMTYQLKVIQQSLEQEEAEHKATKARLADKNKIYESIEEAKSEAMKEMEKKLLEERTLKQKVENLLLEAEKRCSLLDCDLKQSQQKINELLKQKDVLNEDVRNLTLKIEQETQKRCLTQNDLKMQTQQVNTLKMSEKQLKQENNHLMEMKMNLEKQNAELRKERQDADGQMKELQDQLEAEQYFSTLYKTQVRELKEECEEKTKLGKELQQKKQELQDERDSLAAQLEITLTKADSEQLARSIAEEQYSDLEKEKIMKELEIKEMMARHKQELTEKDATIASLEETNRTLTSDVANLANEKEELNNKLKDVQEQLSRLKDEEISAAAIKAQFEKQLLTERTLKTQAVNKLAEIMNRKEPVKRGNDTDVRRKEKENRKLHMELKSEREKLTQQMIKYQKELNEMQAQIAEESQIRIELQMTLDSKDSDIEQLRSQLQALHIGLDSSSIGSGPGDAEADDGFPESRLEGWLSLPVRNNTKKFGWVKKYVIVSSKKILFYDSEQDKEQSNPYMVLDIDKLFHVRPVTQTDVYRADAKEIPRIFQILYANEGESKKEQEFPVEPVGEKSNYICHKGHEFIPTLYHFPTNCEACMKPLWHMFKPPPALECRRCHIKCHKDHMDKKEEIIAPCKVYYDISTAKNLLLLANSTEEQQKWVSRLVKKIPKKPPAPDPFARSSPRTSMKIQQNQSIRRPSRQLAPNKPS
For assay [11] the target is unchanged. To be noted: at 10 µM.
The target of assay [12] is Proto-oncogene tyrosine-protein kinase receptor Ret (Homo sapiens) (UniProt P07949). To be noted: at 1 µM.
For assay [13] the target is unchanged. The note with it: at 10 µM.
Assay [14] has as its target Macrophage-stimulating protein receptor (Homo sapiens) (UniProt Q04912). To be noted: at 1 µM.
For assay [15] the target is unchanged. To be noted: at 10 µM.
For assay [16], the target named is Proto-oncogene tyrosine-protein kinase ROS (Homo sapiens) (UniProt P08922). The note with it: at 1 µM.
For assay [17] the target is unchanged. The note with it: at 10 µM.
Assay [18] deals with T2, Tyrosine-protein kinase receptor TYRO3 (Homo sapiens) (UniProt Q06418).
T2 sequence (whole entry): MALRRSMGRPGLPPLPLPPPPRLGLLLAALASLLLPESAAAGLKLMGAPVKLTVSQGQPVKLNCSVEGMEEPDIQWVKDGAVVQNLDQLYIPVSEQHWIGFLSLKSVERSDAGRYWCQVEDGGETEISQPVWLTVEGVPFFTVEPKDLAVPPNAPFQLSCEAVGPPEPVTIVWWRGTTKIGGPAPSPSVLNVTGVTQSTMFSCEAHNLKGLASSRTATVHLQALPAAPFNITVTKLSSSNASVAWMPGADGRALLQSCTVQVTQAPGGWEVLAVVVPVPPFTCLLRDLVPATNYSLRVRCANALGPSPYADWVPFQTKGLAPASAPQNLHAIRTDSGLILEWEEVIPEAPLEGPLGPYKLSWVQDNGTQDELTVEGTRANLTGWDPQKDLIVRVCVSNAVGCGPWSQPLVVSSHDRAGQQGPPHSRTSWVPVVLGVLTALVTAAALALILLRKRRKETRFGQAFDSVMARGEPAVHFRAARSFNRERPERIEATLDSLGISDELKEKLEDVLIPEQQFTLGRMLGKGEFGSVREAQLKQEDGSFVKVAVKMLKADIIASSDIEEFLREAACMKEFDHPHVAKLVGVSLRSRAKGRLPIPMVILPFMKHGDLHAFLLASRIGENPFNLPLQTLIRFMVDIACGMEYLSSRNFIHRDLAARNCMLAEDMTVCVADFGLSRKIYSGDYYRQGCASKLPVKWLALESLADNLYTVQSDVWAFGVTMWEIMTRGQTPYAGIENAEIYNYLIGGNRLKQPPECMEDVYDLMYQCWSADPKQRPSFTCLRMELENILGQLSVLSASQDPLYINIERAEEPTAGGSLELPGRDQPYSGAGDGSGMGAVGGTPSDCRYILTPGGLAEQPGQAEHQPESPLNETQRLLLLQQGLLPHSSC
To be noted: at 1 µM.

Assay [19] addresses T2, Tyrosine-protein kinase receptor TYRO3 (Homo sapiens). The note with it: at 10 µM.
For assay [20], the target named is Protein-tyrosine kinase 2-beta (Homo sapiens) (UniProt Q14289). To be noted: at 10 µM.

Sequence of Serine/threonine-protein kinase PLK3 (Homo sapiens) (Q9H4B4 whole entry, looked up): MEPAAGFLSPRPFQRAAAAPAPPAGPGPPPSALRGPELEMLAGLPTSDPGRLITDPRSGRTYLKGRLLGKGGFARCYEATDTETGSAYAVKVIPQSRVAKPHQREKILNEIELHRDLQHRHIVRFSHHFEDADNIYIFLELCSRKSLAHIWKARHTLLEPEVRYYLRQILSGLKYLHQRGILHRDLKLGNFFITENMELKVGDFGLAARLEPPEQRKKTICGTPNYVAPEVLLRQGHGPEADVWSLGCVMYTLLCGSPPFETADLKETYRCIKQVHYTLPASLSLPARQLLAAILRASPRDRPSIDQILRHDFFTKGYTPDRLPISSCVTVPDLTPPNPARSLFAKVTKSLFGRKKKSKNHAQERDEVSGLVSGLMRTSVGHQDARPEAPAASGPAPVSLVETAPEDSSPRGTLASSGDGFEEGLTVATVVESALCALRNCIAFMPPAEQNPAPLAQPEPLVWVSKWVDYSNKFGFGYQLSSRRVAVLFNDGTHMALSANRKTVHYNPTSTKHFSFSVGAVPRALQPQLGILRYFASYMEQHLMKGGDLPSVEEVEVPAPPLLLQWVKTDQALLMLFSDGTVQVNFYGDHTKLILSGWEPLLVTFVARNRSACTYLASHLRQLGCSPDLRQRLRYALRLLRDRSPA
Sequence of Rho-associated protein kinase 1 (Homo sapiens) (Q13464 2-1354 limits assumed): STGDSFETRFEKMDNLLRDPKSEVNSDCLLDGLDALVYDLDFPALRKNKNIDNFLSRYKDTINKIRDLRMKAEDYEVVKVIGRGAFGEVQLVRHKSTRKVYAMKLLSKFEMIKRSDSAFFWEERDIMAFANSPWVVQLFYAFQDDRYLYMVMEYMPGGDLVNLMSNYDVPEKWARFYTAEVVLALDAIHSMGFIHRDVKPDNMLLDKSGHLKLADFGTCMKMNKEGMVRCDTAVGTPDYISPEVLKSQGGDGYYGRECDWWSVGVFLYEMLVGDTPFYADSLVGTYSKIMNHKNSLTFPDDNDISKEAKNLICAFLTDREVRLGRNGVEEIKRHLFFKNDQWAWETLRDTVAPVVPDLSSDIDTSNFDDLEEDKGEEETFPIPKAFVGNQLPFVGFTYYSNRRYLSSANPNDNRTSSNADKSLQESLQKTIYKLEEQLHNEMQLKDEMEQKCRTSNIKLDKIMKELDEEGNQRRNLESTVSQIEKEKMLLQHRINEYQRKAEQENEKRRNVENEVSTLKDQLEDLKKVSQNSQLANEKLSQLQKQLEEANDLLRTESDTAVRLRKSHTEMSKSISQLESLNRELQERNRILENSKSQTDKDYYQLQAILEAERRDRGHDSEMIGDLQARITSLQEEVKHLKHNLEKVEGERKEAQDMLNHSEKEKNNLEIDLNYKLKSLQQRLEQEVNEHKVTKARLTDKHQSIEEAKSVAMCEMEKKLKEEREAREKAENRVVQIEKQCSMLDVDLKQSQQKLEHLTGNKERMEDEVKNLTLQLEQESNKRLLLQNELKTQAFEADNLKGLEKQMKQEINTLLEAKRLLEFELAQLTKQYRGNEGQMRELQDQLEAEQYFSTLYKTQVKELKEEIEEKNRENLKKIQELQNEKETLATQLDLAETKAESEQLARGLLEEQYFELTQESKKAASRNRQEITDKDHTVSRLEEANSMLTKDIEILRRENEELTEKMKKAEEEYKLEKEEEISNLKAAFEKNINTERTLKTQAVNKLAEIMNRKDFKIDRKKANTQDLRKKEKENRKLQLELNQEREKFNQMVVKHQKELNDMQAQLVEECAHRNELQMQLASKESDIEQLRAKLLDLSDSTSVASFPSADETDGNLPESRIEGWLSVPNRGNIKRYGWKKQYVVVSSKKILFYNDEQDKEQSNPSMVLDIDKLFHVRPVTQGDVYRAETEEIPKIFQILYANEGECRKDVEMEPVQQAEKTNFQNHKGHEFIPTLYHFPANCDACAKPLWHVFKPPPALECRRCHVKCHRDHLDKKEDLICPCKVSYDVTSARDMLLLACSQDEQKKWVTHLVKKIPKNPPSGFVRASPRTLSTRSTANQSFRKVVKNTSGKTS

`CC#CC(=O)Nc1cc2c(Nc3ccc(F)c(Cl)c3)ncnc2cn1`: the residual activity in [1] was 96% (inactive); in assay [2] it was 82%; in assay [3] it was 100%; in assay [4] it was 93%; in assay [5], 120%; in assay [6] it was 82%. Further, the residual activity is 60% in assay [7]; 99% in assay [8]; 116% in assay [9]; 92% in assay [10]; 77% in assay [11]; 100% in assay [12]. The residual activity turned out to be 104% in [13]; 101% in [14]; 76% in assay [15]; 94% in [16]; 92% in [17]; 85% in assay [18]. The residual activity in [19] is 82%.
On to `Nc1cccc(-c2cc3c(Oc4cccc(O)c4)ncnc3[nH]2)c1`, for which the residual activity in assay [1] was 99% (inactive); in [2], 74%; in assay [3], 85%; in assay [4], 70%; in assay [5], 25%; in assay [20], 5%. Further, the residual activity in assay [6] was found to be 18%; in assay [7], 11%; in [9], 97%; in [10], 93%; in [11] it was 87%; in assay [12] it was 2%. Besides, the residual activity in assay [13] came out at 0%; in [14], 83%; in assay [15], 40%; in [16] it was 98%; in [17], 60%; in assay [18] it was 6%. Besides, in assay [19], the residual activity was 0%.
With `COc1cc2ncnc(Nc3ccc(O)c(Br)c3)c2cc1OC`, the residual activity in assay [1] is 92% (inactive); in assay [2], 88%; in [3], 90%; in assay [4], 66%; in [5], 85%; in assay [20], 42%. Besides, the residual activity in [6] stood at 20%; in assay [7] it was 8%; in assay [8], 116%; in assay [9] it was 102%; in [10], 39%; in assay [11], 40%. Further, the residual activity in [12] was 23%; in assay [13], 1%; in assay [14] it was 90%; in assay [15] it was 50%; in [16] it was 88%; in assay [17], 84%. Also, the residual activity in assay [18] came out at 38%; in [19], 4%.
In the case of `O=C1Nc2ccccc2/C1=C1/Nc2ccccc2/C1=N\OCCC(O)CO` (stereo unspecified), the residual activity worked out at 66% in assay [3]; 41% in assay [4]; 7% in [5]; 2% in assay [20]; 58% in assay [6]; 50% in [7]. Moreover, the residual activity is 114% in assay [8]; 98% in assay [9]; 2% in assay [12]; -1% in assay [13]; 75% in assay [14]; 61% in assay [15]. In addition, the residual activity worked out at 52% in assay [18] and 46% in [19].
As for `c1ccc(-c2n[nH]c3c2oc2ccccc23)cc1`, the residual activity was 100% (inactive) in assay [1]; 90% in assay [2]; 88% in [3]; 94% in assay [4]; 97% in assay [6]; 64% in assay [7]. The residual activity was determined as 114% in [8]; 126% in [9]; 97% in [10]; 75% in assay [11]; 74% in assay [12]; 47% in assay [13]. The residual activity is 58% in [14]; 73% in assay [15]; 97% in assay [16]; 93% in assay [17]; 79% in assay [18]; 62% in [19].
Consider `O=C1Nc2ccc(Br)cc2/C1=C\c1cc2c([nH]1)CCCC2`, for which the residual activity in [3] is 113%; in assay [4] it was 102%; in assay [5] it was 75%; in assay [20], 49%; in [8] it was 119%; in [9], 116%. For the same molecule, the residual activity stood at 101% in assay [10]; 82% in assay [11]; 74% in assay [12]; 69% in assay [13]; 116% in [14]; 84% in assay [15]. For the same molecule, in assay [17], the residual activity was found to be 80%.
In the case of `COc1cc2ncnc(N3CCN(C(=O)Nc4ccc(Oc5ccccc5)cc4)CC3)c2cc1OC`, the residual activity in assay [1] was 90% (inactive); in [2] it was 92%; in [3] it was 77%; in [4] it was 113%; in assay [5], 122%; in [20], 104%. The residual activity worked out at 84% in [6]; 70% in assay [7]; 124% in assay [8]; 98% in assay [10]; 87% in assay [11]; 101% in assay [12]. For the same molecule, the residual activity in [13] amounted to 82%; in [14] it was 74%; in assay [15] it was 20%; in assay [16], 81%; in assay [17] it was 86%; in assay [18], 97%. Besides, in [19], the residual activity came out at 95%.
Regarding `COc1cccc(-c2cc(=O)c3ccccc3o2)c1N`, the residual activity in [1] is 111% (inactive); in assay [3], 90%; in assay [4], 33%; in assay [5], 106%; in assay [20], 112%; in assay [6], 92%. Moreover, the residual activity in [7] came to 106%; in assay [8] it was 117%; in [9] it was 100%; in [10] it was 97%; in [11], 96%; in assay [12], 114%. Moreover, the residual activity in [13] was determined as 83%; in [14], 93%; in [15], 97%; in assay [16], 106%; in [17], 97%; in assay [18], 78%. In assay [19], the residual activity was found to be 122%.
